{"source": "PubChem BioAssay (NCATS)", "key": {"[1]": {"assay": "Primary qHTS for small molecule stabilizers of the endoplasmic reticulum resident proteome: Secreted ER Calcium Modulated Protein (SERCaMP) assay (AID 1508630)", "how_it_was_run": "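GLuc-SERCaMP-expressing SH-SY5Y cells, pretreated 16 h with compound, are challenged with thapsigargin to empty ER calcium stores; after 4 h, coelenterazine is added directly to the medium and luminescence is imaged.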"}, "[2]": {"assay": "A High-Content qHTS Against Drug Library for the Identification of Small Molecules that Inhibit DYT1 Early Onset Primary Dystonia-Associated Cell Pathology (AID 1645839; calls by dose curve; also: series mostly up to about 46 µM)", "how_it_was_run": "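Flp-In T-REx 293 cells with tetracycline-inducible EGFP-delE hTOR1A (WT EGFP-hTOR1A as reference), 800 cells/well; compound added with tetracycline, 48 h at 37 C. Fixed, permeabilized cells imaged; %pathology (punctate TorsinA) primary, cell count counterscreen.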"}, "[3]": {"molecular_target": "Cytochrome P450 2D6 (Homo sapiens) (UniProt P10635)", "sequence (P10635 whole entry, looked up)": "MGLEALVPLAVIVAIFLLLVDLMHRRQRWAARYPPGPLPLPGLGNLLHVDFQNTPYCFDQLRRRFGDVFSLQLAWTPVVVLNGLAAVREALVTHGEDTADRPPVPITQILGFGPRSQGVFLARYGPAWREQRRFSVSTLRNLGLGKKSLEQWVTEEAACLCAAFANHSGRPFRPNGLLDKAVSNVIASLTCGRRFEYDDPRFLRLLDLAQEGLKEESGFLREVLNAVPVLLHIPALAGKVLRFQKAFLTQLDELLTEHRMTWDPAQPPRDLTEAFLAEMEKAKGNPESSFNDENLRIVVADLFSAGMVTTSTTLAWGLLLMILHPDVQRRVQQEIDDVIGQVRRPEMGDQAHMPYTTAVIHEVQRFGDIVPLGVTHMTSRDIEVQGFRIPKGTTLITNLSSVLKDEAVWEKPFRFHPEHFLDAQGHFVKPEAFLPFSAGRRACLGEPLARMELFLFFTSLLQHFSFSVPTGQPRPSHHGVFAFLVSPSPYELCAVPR", "assay": "Cytochrome P450 family 2 subfamily D member 6 (CYP2D6) small molecule antagonists: luciferase biochemical (cell-free) qHTS assay (AID 1645840; active = well fitted curve in the direction sought with a large enough effect in the repeat runs; an effect the other way counts as inactive or inconclusive; also: nearly all actives have a fitted effect of over 55% in size; also: potency is read from the fitted curve at half-maximal effect)", "how_it_was_run": "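P450-Glo luminescent screen: recombinant CYP2D6 enzyme–proluciferin substrate mix preincubated with compound 10 min at room temperature, then NADPH regeneration added for 1 h at room temperature. Detection reagent added for 20 min; luciferin light read as relative luminescence units.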"}, "[4]": {"molecular_target": "Cytochrome P450 2C9 (Homo sapiens) (UniProt P11712)", "sequence (P11712 whole entry, looked up)": "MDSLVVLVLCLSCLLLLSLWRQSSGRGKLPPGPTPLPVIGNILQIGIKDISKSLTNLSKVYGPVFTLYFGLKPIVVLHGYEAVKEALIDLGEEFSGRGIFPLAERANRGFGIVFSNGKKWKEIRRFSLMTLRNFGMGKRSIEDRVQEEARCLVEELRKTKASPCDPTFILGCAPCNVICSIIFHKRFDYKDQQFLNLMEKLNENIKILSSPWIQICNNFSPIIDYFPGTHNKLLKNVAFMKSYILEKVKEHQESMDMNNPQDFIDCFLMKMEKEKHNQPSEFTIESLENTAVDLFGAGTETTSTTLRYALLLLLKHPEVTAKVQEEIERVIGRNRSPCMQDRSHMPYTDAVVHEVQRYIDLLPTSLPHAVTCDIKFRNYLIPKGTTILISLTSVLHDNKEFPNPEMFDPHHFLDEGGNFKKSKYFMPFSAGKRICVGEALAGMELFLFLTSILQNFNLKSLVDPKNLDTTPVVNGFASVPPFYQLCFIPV", "assay": "Cytochrome P450 family 2 subfamily C member 9 (CYP2C9) small molecule antagonists: luciferase biochemical (cell-free) qHTS assay (AID 1645842; active = well fitted curve in the direction sought with a large enough effect in the repeat runs; an effect the other way counts as inactive or inconclusive; also: nearly all actives have a fitted effect of over 55% in size; also: potency is read from the fitted curve at half-maximal effect)", "how_it_was_run": "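Luminescence, after 20 min with luciferin detection reagent, reflected CYP2C9 turnover during a 1 h NADPH-driven reaction at 37C. Enzyme-substrate mix contained 0.4% bovine serum albumin and was preincubated with compound 10 min at room temperature.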"}, "Papain (Carica papaya)": {"molecular_target": "Papain (Carica papaya) (UniProt P00784)", "sequence (P00784 whole entry, looked up)": "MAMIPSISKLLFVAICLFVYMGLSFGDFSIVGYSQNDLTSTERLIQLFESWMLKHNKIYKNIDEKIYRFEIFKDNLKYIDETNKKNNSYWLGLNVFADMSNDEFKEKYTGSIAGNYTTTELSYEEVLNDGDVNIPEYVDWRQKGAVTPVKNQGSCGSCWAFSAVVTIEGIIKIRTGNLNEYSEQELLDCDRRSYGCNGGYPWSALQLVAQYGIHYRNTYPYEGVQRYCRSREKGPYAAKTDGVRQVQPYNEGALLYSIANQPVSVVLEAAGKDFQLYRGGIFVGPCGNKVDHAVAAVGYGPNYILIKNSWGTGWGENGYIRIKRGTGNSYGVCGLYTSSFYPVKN", "assay": "Primary qHTS assay for inhibitors of the protease papain (AID 1645873);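 also: papain turnover of Z-FR-AMC read as the AMC fluorescence gain over 10 min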; also: potency is read from the fitted curve at half-maximal effect"}}, "note": "Results filed as inconclusive are left out. Where a call stands in place of a potency, no number is given. Activity calls are given as the source filed them. Unless noted, calls follow the shape of the dose curve; as a rule, active = well fitted curve in the direction sought with a large enough effect; inconclusive = small, poorly fitted or top-dose-only effect, or another doubt; inactive = no such curve, though single readings can be large; an effect the other way counts as inactive or inconclusive."}
{"compound": "CC(N)C(=O)OC(C)(C)Cc1ccc(Cl)cc1", "note": "(stereo unspecified)", "values": [{"measurement": "Potency", "setting": "[1]", "result": "inactive"}, {"measurement": "Potency", "setting": "[2]", "result": "inactive"}, {"measurement": "Potency", "setting": "[3]", "result": "12.3 µM (active)"}, {"measurement": "Potency", "setting": "[4]", "result": "12.3 µM (active)"}, {"measurement": "Potency", "setting": "Papain (Carica papaya)", "result": "inactive"}]}
{"compound": "CN(C)C(N)=NCCC[C@H](N)C(=O)O", "values": [{"measurement": "Potency", "setting": "[1]", "result": "inactive"}, {"measurement": "Potency", "setting": "Papain (Carica papaya)", "result": "inactive"}]}
{"compound": "C#CC1(O)CC[C@H]2[C@@H]3CCC4=CCCC[C@@H]4[C@H]3CC[C@@]21C", "note": "(stereo partly specified)", "values": [{"measurement": "Potency", "setting": "[1]", "result": "inactive"}, {"measurement": "Potency", "setting": "[4]", "result": "1.74 µM (active)"}]}
{"compound": "COc1cc2c(CCNC(C)=O)c[nH]c2cc1Cl", "values": [{"measurement": "Potency", "setting": "[1]", "result": "inactive"}, {"measurement": "Potency", "setting": "Papain (Carica papaya)", "result": "inactive"}]}
{"compound": "NS(=O)(=O)C#Cc1ccccc1", "values": [{"measurement": "Potency", "setting": "[1]", "result": "inactive"}, {"measurement": "Potency", "setting": "Papain (Carica papaya)", "result": "inactive"}]}
{"compound": "NC(CCCP(=O)(O)O)C(=O)O", "note": "(stereo unspecified)", "values": [{"measurement": "Potency", "setting": "[1]", "result": "inactive"}, {"measurement": "Potency", "setting": "Papain (Carica papaya)", "result": "inactive"}]}
{"compound": "NCCCS(=O)(=O)O", "values": [{"measurement": "Potency", "setting": "[1]", "result": "inactive"}, {"measurement": "Potency", "setting": "Papain (Carica papaya)", "result": "inactive"}]}
{"compound": "NCCSSCCN", "values": [{"measurement": "Potency", "setting": "[1]", "result": "inactive"}, {"measurement": "Potency", "setting": "Papain (Carica papaya)", "result": "inactive"}]}
{"compound": "COC(=O)Nc1nc2ccc(C(=O)C3CC3)cc2[nH]1", "values": [{"measurement": "Potency", "setting": "[1]", "result": "inactive"}, {"measurement": "Potency", "setting": "[3]", "result": "inactive"}, {"measurement": "Potency", "setting": "[4]", "result": "inactive"}]}
{"compound": "CN(C)CCC(c1ccc(Cl)cc1)c1ccccn1", "note": "(stereo unspecified)", "values": [{"measurement": "Potency", "setting": "[1]", "result": "inactive"}, {"measurement": "Potency", "setting": "Papain (Carica papaya)", "result": "inactive"}]}
{"compound": "CCCCCCCCCCCCCCCCCC(=O)OC(CC(=O)O)C[N+](C)(C)C", "note": "(stereo unspecified)", "values": [{"measurement": "Potency", "setting": "[1]", "result": "inactive"}, {"measurement": "Potency", "setting": "Papain (Carica papaya)", "result": "inactive"}]}
{"compound": "Nc1nc(Nc2ccccc2)nc2c1ncn2[C@@H]1O[C@H](CO)[C@@H](O)[C@H]1O", "values": [{"measurement": "Potency", "setting": "[1]", "result": "inactive"}, {"measurement": "Potency", "setting": "Papain (Carica papaya)", "result": "inactive"}]}
{"compound": "CN1CCc2cc(NC(=O)Nc3cccnc3)ccc21", "values": [{"measurement": "Potency", "setting": "[1]", "result": "inactive"}, {"measurement": "Potency", "setting": "Papain (Carica papaya)", "result": "inactive"}]}
{"compound": "OC[C@H]1O[C@@H](n2cnc3c(NC4CCCC4)ncnc32)[C@H](O)[C@@H]1O", "values": [{"measurement": "Potency", "setting": "[1]", "result": "inactive"}, {"measurement": "Potency", "setting": "Papain (Carica papaya)", "result": "inactive"}]}
{"compound": "O=Nc1ccc2oc(=O)ccc2c1", "values": [{"measurement": "Potency", "setting": "[1]", "result": "inactive"}, {"measurement": "Potency", "setting": "Papain (Carica papaya)", "result": "inactive"}]}
{"compound": "O=C1NC(=O)c2c1c(-c1ccccc1)cc1[nH]c3ccc(O)cc3c21", "values": [{"measurement": "Potency", "setting": "[1]", "result": "inactive"}, {"measurement": "Potency", "setting": "Papain (Carica papaya)", "result": "inactive"}]}
{"compound": "CCCCC1C(=O)N(c2ccccc2)N(c2ccc(O)cc2)C1=O", "note": "(stereo unspecified)", "values": [{"measurement": "Potency", "setting": "[1]", "result": "inactive"}, {"measurement": "Potency", "setting": "[4]", "result": "8.71 µM (active)"}]}
{"compound": "Cc1cc(NC(=O)Nc2ccc3c(ccn3C)c2)sn1", "values": [{"measurement": "Potency", "setting": "[1]", "result": "inactive"}, {"measurement": "Potency", "setting": "Papain (Carica papaya)", "result": "inactive"}]}
{"compound": "CC[C@@H](C)[C@H]1O[C@]2(CC[C@H]1C)C[C@@H]1C[C@@H](CC=C(C)[C@@H](O[C@H]3C[C@H](OC)[C@@H](O[C@H]4C[C@H](OC)[C@@H](O)[C@H](C)O4)[C@H](C)O3)[C@@H](C)C=CC=C3CO[C@@H]4[C@H](O)C(C)=C[C@@H](C(=O)O1)[C@]34O)O2", "values": [{"measurement": "Potency", "setting": "[1]", "result": "inactive"}, {"measurement": "Potency", "setting": "Papain (Carica papaya)", "result": "inactive"}]}
{"compound": "O=C(O)CCCC[C@@H]1CCSS1", "values": [{"measurement": "Potency", "setting": "[1]", "result": "inactive"}, {"measurement": "Potency", "setting": "Papain (Carica papaya)", "result": "inactive"}]}
{"compound": "N[C@H](CCCP(=O)(O)O)C(=O)O", "values": [{"measurement": "Potency", "setting": "[1]", "result": "inactive"}, {"measurement": "Potency", "setting": "Papain (Carica papaya)", "result": "inactive"}]}
{"compound": "CSc1nc(N)c2ncn([C@@H]3O[C@H](COP(=O)(O)OP(=O)(O)OP(=O)(O)O)[C@@H](O)[C@H]3O)c2n1", "values": [{"measurement": "Potency", "setting": "[1]", "result": "inactive"}, {"measurement": "Potency", "setting": "Papain (Carica papaya)", "result": "inactive"}]}
{"compound": "COC(=O)c1nc(Cl)c(Cl)nc1N", "values": [{"measurement": "Potency", "setting": "[1]", "result": "inactive"}, {"measurement": "Potency", "setting": "[3]", "result": "inactive"}, {"measurement": "Potency", "setting": "[4]", "result": "inactive"}]}
{"compound": "CNC(=O)[C@H]1O[C@@H](n2cnc3c(NCc4cccc(I)c4)ncnc32)[C@H](O)[C@@H]1O", "values": [{"measurement": "Potency", "setting": "[1]", "result": "inactive"}, {"measurement": "Potency", "setting": "Papain (Carica papaya)", "result": "inactive"}]}
{"compound": "S=c1[nH]c2ccccc2s1", "values": [{"measurement": "Potency", "setting": "[1]", "result": "inactive"}, {"measurement": "Potency", "setting": "[3]", "result": "29.1 µM (active)"}, {"measurement": "Potency", "setting": "[4]", "result": "15.9 µM (active)"}]}
{"compound": "O=C(Nc1cccc(C(=O)Nc2ccc(S(=O)(=O)O)c3cc(S(=O)(=O)O)cc(S(=O)(=O)O)c23)c1)Nc1cccc(C(=O)Nc2ccc(S(=O)(=O)O)c3cc(S(=O)(=O)O)cc(S(=O)(=O)O)c23)c1", "values": [{"measurement": "Potency", "setting": "[1]", "result": "inactive"}, {"measurement": "Potency", "setting": "Papain (Carica papaya)", "result": "3.16 µM (active)"}]}
{"compound": "O=c1[nH]c2cc([N+](=O)[O-])c([N+](=O)[O-])cc2[nH]c1=O", "values": [{"measurement": "Potency", "setting": "[1]", "result": "inactive"}, {"measurement": "Potency", "setting": "Papain (Carica papaya)", "result": "inactive"}]}
{"compound": "C[C@@H](CN1CCC(Cc2ccccc2)CC1)[C@@H](O)c1ccc(O)cc1", "values": [{"measurement": "Potency", "setting": "[1]", "result": "inactive"}, {"measurement": "Potency", "setting": "Papain (Carica papaya)", "result": "inactive"}]}
{"compound": "CC(C)(C)c1ccc(S(=O)(=O)/C=C/C#N)cc1", "values": [{"measurement": "Potency", "setting": "[1]", "result": "inactive"}, {"measurement": "Potency", "setting": "Papain (Carica papaya)", "result": "inactive"}]}
{"compound": "CNc1ncnc2c1ncn2[C@@H]1O[C@H](CO)[C@@H](O)[C@H]1O", "values": [{"measurement": "Potency", "setting": "[1]", "result": "inactive"}, {"measurement": "Potency", "setting": "Papain (Carica papaya)", "result": "inactive"}]}
{"compound": "O=C(CS)Nc1ccccc1", "values": [{"measurement": "Potency", "setting": "[1]", "result": "inactive"}, {"measurement": "Potency", "setting": "[4]", "result": "4.9 µM (active)"}]}
{"compound": "Nc1ncnc2c1ncn2[C@@H]1O[C@H](COP(=O)(O)OP(=O)(O)OP(=O)(O)OP(=O)(O)OC[C@@H]2O[C@H](n3cnc4c(N)ncnc43)[C@@H](O)[C@H]2O)[C@@H](O)[C@H]1O", "values": [{"measurement": "Potency", "setting": "[1]", "result": "inactive"}, {"measurement": "Potency", "setting": "Papain (Carica papaya)", "result": "inactive"}]}
{"compound": "S=C(S)OC1CC2CC1C1CCCC21", "note": "(stereo unspecified)", "values": [{"measurement": "Potency", "setting": "[1]", "result": "inactive"}, {"measurement": "Potency", "setting": "Papain (Carica papaya)", "result": "inactive"}]}
{"compound": "CO/N=C(\\C(=O)N[C@@H]1C(=O)N2C(C(=O)O)=C(COC(C)=O)CS[C@H]12)c1csc(N)n1", "values": [{"measurement": "Potency", "setting": "[1]", "result": "inactive"}, {"measurement": "Potency", "setting": "[3]", "result": "inactive"}, {"measurement": "Potency", "setting": "[4]", "result": "inactive"}, {"measurement": "Potency", "setting": "Papain (Carica papaya)", "result": "inactive"}]}
{"compound": "CCCCCCCCc1ccc(-c2ccc(C(=O)O)cc2)cc1", "values": [{"measurement": "Potency", "setting": "[1]", "result": "inactive"}, {"measurement": "Potency", "setting": "Papain (Carica papaya)", "result": "inactive"}]}
{"compound": "CC(C)(C=O)Cc1cc(C(C)(C)C)c(O)c(C(C)(C)C)c1", "values": [{"measurement": "Potency", "setting": "[1]", "result": "inactive"}, {"measurement": "Potency", "setting": "Papain (Carica papaya)", "result": "inactive"}]}
{"compound": "O=C(/C=C/c1ccccc1)NCCO", "values": [{"measurement": "Potency", "setting": "[1]", "result": "inactive"}, {"measurement": "Potency", "setting": "[4]", "result": "5.49 µM (active)"}]}
{"compound": "NC(=O)C(=O)O", "values": [{"measurement": "Potency", "setting": "[1]", "result": "inactive"}, {"measurement": "Potency", "setting": "Papain (Carica papaya)", "result": "inactive"}]}
{"compound": "O=[N+]([O-])c1ccc(CSc2ncnc3c2ncn3[C@@H]2O[C@H](CO)[C@@H](O)[C@H]2O)cc1", "values": [{"measurement": "Potency", "setting": "[1]", "result": "inactive"}, {"measurement": "Potency", "setting": "Papain (Carica papaya)", "result": "inactive"}]}
